Experimental findings from ChEMBL document CHEMBL4513216, “Probing the Open Global Health Chemical Diversity Library for Multistage-Active Starting Points for Next-Generation Antimalarials” (ACS Infect Dis, 2020) are described below.

Among all 69,000 compounds or so, about 8,600 (12%) showed an effect of 50% or more. Shown is part of a subset that was picked to be rich in strong results.

The assay concerns Plasmodium berghei. The experiment in a line: Screen against P. berghei liver stage (PbLuc), transformed with Luciferase, at 10uM. The following applies: tested at 10 uM. Type of assay: functional, HepG2.
With `CC(C)c1nnc2n1CCN(Cc1nc(-c3ccoc3)no1)C2`, the INHIBITION amounted to 17.45%.
The same measure for `Cc1cccc(C(=O)N2CCC3(CCN(c4cnn(C)c4)C3=O)C2)n1` (configuration not stated): 24.9%; for `CCS(=O)(=O)N1CCC2(CCN(Cc3ccc(C)o3)C2)C1` (configuration not stated): 13.1%.
As for `COC1(CNC(=O)c2cccc(C#N)c2)CCSC1` (configuration not stated), the INHIBITION is listed as 8.7%.
The same measure for `c1ncn(CC2CCCCN2Cc2cn3ccsc3n2)n1` (configuration not stated): 25.45%; for `Cc1nc(CN2CCCN(c3nccs3)CC2)no1`: -63.3%.
On to `Cc1cc(C[C@@H]2CCC[C@H]2NCc2ccccc2C(F)(F)F)on1`, for which the INHIBITION is given as 70.5%.
The same measure for `Cc1cc(CCC2CN(CC3(O)CCCCC3)CCO2)ncn1` (configuration not stated): -3.02%; for `O=C(c1ccc2[nH]cnc2c1)N1CCC(Oc2ccccn2)CC1`: 35.2%; for `CCOCC1CN(c2ncccn2)Cc2cnn(CC3CCOCC3)c21` (configuration not stated): 22.5%.
`Cc1n[nH]c(C)c1CNCC(O)c1cccc(Cl)c1` (configuration not stated): the INHIBITION is given as 46%.
The same measure for `COCCNC(=O)c1sc2ccccc2c1C1CCC(CN)CC1` (configuration not stated): 3.48%; for `O=c1c(S(=O)(=O)N2CCCC2)cccn1Cc1ccc(F)cc1Cl`: 24.2%; for `Cn1c(C2CCCN2C(=O)CN2CSCC2=O)nc2ccccc21` (configuration not stated): 59.3%.
The same measure for `c1cncc(OCc2noc3c2CN(Cc2ccco2)CC3)c1`: 38.5%; for `O=C(NCc1cc2n(n1)CCCN(Cc1ccc(CO)o1)C2)C1CCC1`: 11.8%; for `COc1cccc(CN2CCN(c3noc(C(C)C)n3)CC2)c1F`: -21.8%.
The same measure for `Cc1cc(C(=O)N2CCC3(CC2)C(=O)N(C)CCN3CC2CC2)c(C)o1`: 4.98%; for `Cc1ncc(S(=O)(=O)N(CC(C)C)c2cccc(O)c2)s1`: 61%; for `COCCS(=O)(=O)Cc1nnnn1-c1ccccc1`: 26.9%.
With `Cc1ccc(C)c(NC(=O)c2cc(S(=O)(=O)N3CCSCC3)c[nH]2)c1`, the INHIBITION is on record as 32%.
With `CCc1nc(NS(=O)(=O)c2ccc(F)cc2Cl)no1` the figure was 56.1%; with `COc1cccc2c1OCC(Cc1cc(C(N)=O)ccn1)C2` (configuration not stated), 38%.
In the case of `COCCOCCSc1nnc(Cc2ccccc2F)o1`, the INHIBITION is 6.88%.
The same measure for `CN(C)C(=O)[C@@H]1CCO[C@@H]2CCN(CCc3ccccc3)C[C@@H]21`: 28.5%; for `CCOCc1ccccc1NC(=O)NCC(C)(O)c1cc(C)oc1C` (configuration not stated): 85.5%; for `Cn1c2ncccc2c(=O)n1CC(=O)NCCc1c(F)cccc1F`: 39.6%.
The same measure for `CN(C(=O)c1ccccc1Cl)C1CCN(c2ccccn2)CC1`: 28.6%; for `CC(C)(C)C1SCC(=O)Nc2c1c(O)nn2C1CCCC1` (configuration not stated): 48%; for `CC(=O)N[C@@H]1CN(C(=O)c2cc3sccc3[nH]2)C[C@H]1c1ccc(C)o1`: -7.94%.
As for `CN(C)c1cc(C2CCCN(S(=O)(=O)c3cn(C)cn3)C2)ccn1` (configuration not stated), the INHIBITION came to -44.2%.
As to `COc1cc(NC(=O)N2CCCC2c2ccco2)cc(OC)c1` (configuration not stated), the INHIBITION is 45.5%.
With `O=C(NCCN1CCCCCC1=O)c1ccn(-c2ccc(F)cc2)n1` the figure was 13.3%.
The same measure for `NC(=O)NCC(=O)N1CCCC(c2nccn2CC2CCC2)C1` (configuration not stated): 17.5%.
Take `CN1CCC(Cc2cccc(-c3cc(F)ccc3C(=O)O)n2)CC1`: the INHIBITION is 23.4%.
`Cc1cc(=O)n(C)cc1NC(=O)Cc1cc(F)ccc1F`: the INHIBITION came to 56.5%.
The same measure for `COCCOc1ccc(F)cc1NCc1nc2ccccc2n1C`: -3.12%.
The same measure for `Cc1nc(C2CCCN(c3ncc(Br)cn3)C2)no1` (configuration not stated): 19.8%; for `O=S(=O)(CCN1CCCCC1Cn1cncn1)c1ccccc1` (configuration not stated): -8.11%.
With `NC(=O)c1cccc(CCNCc2cccs2)c1` the figure was 27.7%.
As to `COc1c(C)cnc(CN(C)C(=O)c2ccccc2O)c1C`, the INHIBITION is 26.3%.
The same measure for `Cc1ccc(C(C)N(C)Cc2nc3c(cnn3C)c(=O)[nH]2)s1` (configuration not stated): -30.38%.
With `CCN1CCCC(c2cc(Nc3cnccn3)nc(C)n2)C1` (configuration not stated) the figure was -2.11%.
The same measure for `COc1cccc(Nc2nc(C3CCNCC3)c3ccccn23)c1`: 9.6%; for `O=C(Cn1ccc2ccc(Cl)cc21)NCc1ccc(C(=O)O)cc1`: -6.42%; for `CCOC(=O)c1sc2ccsc2c1CNC(=O)CCOC`: 61.6%.
As for `O=C(NCC1CCN(CCc2ccccc2)C1)c1cc(Cl)c[nH]1` (configuration not stated), the INHIBITION worked out at 72.3%.
On to `COc1cccc(C(C(=O)O)N2CCCN(c3ccnc(C)c3)CC2)c1` (configuration not stated), for which the INHIBITION is 27.6%.
The same measure for `COc1cc2ccccc2cc1C(=O)N1CCCC(c2nncn2C)C1` (configuration not stated): -8.11%.
With `CCOc1ccc(Cl)c(C(=O)NC)n1` the figure was 49%; with `Cc1cc(-c2cnc(NC3CC3)nc2-c2ccc(C)o2)on1`, 39.2%; with `N[C@H]1CN(CCCOc2ccccc2)C[C@@H]1C1CC1`, 53.8%.
The same measure for `c1cnc(N2CCO[C@H]3CN(CC4CCCC4)C[C@H]32)cn1`: 42.1%; for `CCOC(=O)CN(CC(F)(F)F)C(=O)c1nc(C)n2ccccc12`: 22.3%.
For `O=c1[nH]c(-c2ccncc2)ncc1-c1ccnc(NC2CCCCC2)n1`, the INHIBITION amounted to 1.11%.
With `COc1ccc(OC)c(C(C)Nc2ncnc3c2NC(=O)CN3)c1` (configuration not stated) the figure was 24.2%.
Turning to `Cc1cc(CC(=O)N2CCc3cc(Br)sc3C2)n[nH]1`, the INHIBITION is listed as -37.6%.
With `CS(=O)(=O)NC1CCN(Cc2coc(-c3ccccc3)n2)CC1` the figure was 30.4%; with `CCc1ccc2nc(C)cc(C(=O)N3C[C@H]4CCC[C@@]4(CO)C3)c2c1`, 25.5%.
With `Cc1ccc(C(=O)Nc2cn[nH]c2)cc1F` the figure was 0.5%; with `CCC(=O)NC1CCCN(C(=O)c2ccc(OCC3CC3)nc2)C1` (configuration not stated), 78.8%; with `Cc1cc(-c2cnc(N3CCOCC3)nc2-c2ccc(C)s2)on1`, 53%.
With `CS(=O)(=O)CCCSCc1cc(F)cc(Br)c1` the figure was 31.2%; with `CN(C)Cc1nnc(C2CCN(c3ncccn3)CC2)n1C1CC1`, -12.1%; with `CC(C)n1cc(CN2CCCN(C(=O)c3cccn3C)CC2)cn1`, 34.6%.
Turning to `CN(C)C(=O)[C@H]1CCS(=O)(=O)[C@@H]2CN(c3ncccn3)C[C@H]12`, the INHIBITION was 61.1%.
In the case of `CCc1nc(C)c(C(=O)N2C[C@@H](C(=O)O)[C@H](C3CC3)C2)s1`, the INHIBITION stood at 63%.
